Results published in the supplement of paper PMC10338343.
± gives the standard deviation.

The sequences below were run on MILI (PIWIL2) piRISC loaded with L1MC piRNA (26 nt) (assay: pre-steady-state target cleavage rate (min^-1); guide: L1MC piRNA 5'p-UAACUAAAUACUAUGCAAGCUGUAGG; MIWI and MILI are mouse PIWI proteins and EfPiwi is from a freshwater sponge; tags in brackets are library labels; higher = faster piRNA-guided slicing of the target). Conditions: auxiliary factor: 500 nM mouse GTSF1.
In short: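 Active affinity-purified piRISC (1 nM) loaded with one synthetic guide was mixed with a transcribed, DNA-blocked target RNA library (0.1 nM), with or without 500 nM GTSF1 partner protein, in HEPES–potassium acetate buffer at 33 °C for 0–8 or 0–960 min. Uncleaved targets were sequenced, normalised to depth and to weakly complementary targets, and pooled across three trials, with k3 capped at 0.0001 min^-1. The pre-steady-state cleavage rate was determined with a burst-and-steady-state fit.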
UCCUGCUACAGCUUGCAAUGUAUUUAGUAA was tested, and the “pre-steady-state target cleavage rate” value was 0.124 ± 0.023. In the case of UCCUGGAUCAGCUUGCAUAGUAUAAUGUAA, the “pre-steady-state target cleavage rate” value is reported as 0.0214 ± 0.0079. UCCUGCUACAGCUUGCAUUCUAUUUACAAA was tested, and the “pre-steady-state target cleavage rate” value was 0.0141 ± 0.0062. In the case of UCCUGGAUCAGCUUGCAUAGUAUUAUCAAA, the “pre-steady-state target cleavage rate” value is reported as 0.0975 ± 0.021. In the case of UCCUGGAUGUCGAUGCAUAGUAUUUAGUGUA, the “pre-steady-state target cleavage rate” value is reported as 0.149 ± 0.045. With UCCUGGAACAGCUUGCAUAGUAUUAACUUA the “pre-steady-state target cleavage rate” value was 0.0356 ± 0.0096. In the case of UCCUGGAUGUCGAACCAUAGUAUUCAGUUA, the “pre-steady-state target cleavage rate” value is reported as under 0.0001. UCCUGCUACAGCUUGCAAUCUAUUUACAAA was tested, and the “pre-steady-state target cleavage rate” value was 0.00954 ± 0.0044. UCCUGGAUGUCGAAGCAUAUUAUUUAGUUA was tested, and the “pre-steady-state target cleavage rate” value was 0.00703 ± 0.0037. With UCCUGGAUGUGCUUGCAUUGUAUUUAGAUA the “pre-steady-state target cleavage rate” value was 0.0503 ± 0.009. UCCUCCUACAGCUUGGUUAGUAUUUUCAAA was tested, and the “pre-steady-state target cleavage rate” value was 0.0137 ± 0.007. For UCCUGGAUCAGCUACCAUAGUAUUUAGAAA, the “pre-steady-state target cleavage rate” value was 0.024 ± 0.0091. In the case of UCCUGGUACAGCUUGCAUUCUAUUUAGUUA, the “pre-steady-state target cleavage rate” value is reported as 0.0335 ± 0.018.

Same assay, conditions: auxiliary factor: none (no GTSF1)
With UCCUGGAUGUCGUACGAUAGUAUUUAGUUA the “pre-steady-state target cleavage rate” value was under 0.0001. For UCCUGGAUGUCGAACCAUAGUAAAUAGUUA, the “pre-steady-state target cleavage rate” value was under 0.0001. With UCCUGGAUGUCGAACGUUAGUUAUUUAGUUA the “pre-steady-state target cleavage rate” value was under 0.0001.
